# Source: PubChem BioAssay (NCI)
# Compounds without any hit were thinned out: in the full panel of roughly 83,000, 20% have a hit.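 A percent growth of 40 corresponds to 60% growth inhibition; 0 means no net growth; -100 means all cells died. Active threshold: below 10.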 Values without a mark were called inactive. The source made the active and inactive calls.
# What was measured:
# Assay in all cases: NCI-60 one-dose screen, 48 h (100 = growth as untreated, 0 = no growth, -100 = all killed)
# Details in all cases: 10 µM unless noted
# [1] = test system: SR leukemia
# [2] = test system: RPMI-8226 leukemia
# [3] = test system: OVCAR-8 ovarian
# [4] = test system: OVCAR-5 ovarian
# [5] = test system: OVCAR-4 ovarian
# [6] = test system: SK-OV-3 ovarian
# [7] = test system: IGROV1 ovarian
# [8] = test system: OVCAR-3 ovarian
# [9] = test system: HS 578T breast
# [10] = test system: NCI/ADR-RES ovarian
# [11] = test system: T-47D breast
# [12] = test system: BT-549 breast
# [13] = test system: MDA-MB-435 melanoma
# [14] = test system: SW-620 colon
# [15] = test system: MCF7 breast
# [16] = test system: HCT-116 colon
# [17] = test system: HCC-2998 colon
# [18] = test system: KM12 colon
SMILES,growth [1],growth [2],growth [3],growth [4],growth [5],growth [6],growth [7],growth [8],growth [9],growth [10],growth [11],growth [12],growth [13],growth [14],growth [15],growth [16],growth [17],growth [18]
Cc1ccc(/C=C/C(=O)c2ccc(F)cc2)s1,10.3%,18.6%,43.6%,85.7%,81.2%,96.5%,83%,87%,102%,61.7%,62.9%,76.7%,52.1%,30.4%,35.9%,25.8%,88%,67.3%
COc1ccc2nc(-c3ccc(Cl)cc3)cc(-c3nnc(SCC(=O)Nc4ccc(C(C)=O)cc4)n3-c3ccccc3)c2c1,83.7%,104%,102%,96.4%,93.7%,93.9%,107%,96.8%,99.5%,95.2%,87.2%,87.5%,100%,108%,100%,100%,97.7%,95.3%
c1ccc2c(-c3nc4ccccc4[nH]3)cccc2c1,12.5%,33.2%,47.4%,62.9%,77.3%,30.8%,44.1%,12.2%,44.5%,-16.2% (active),36%,24.3%,-19% (active),16.8%,17.2%,16.7%,57.5%,21.8%
COc1ccc(-c2nc3sc4c(c3c(=O)[nH]2)CCCCCC4)cc1,27.9%,72%,70.7%,83.8%,50.4%,48%,63.1%,44.2%,58.4%,51.2%,64.2%,75.3%,2.83% (active),29%,54.1%,33.9%,80.9%,34.8%
COc1ccc2nc(NC(=O)CN3CCn4c(nnc4C(F)(F)F)C3)sc2c1,87.8%,90%,96.5%,97.9%,104%,105%,92.8%,93.7%,97%,93.6%,95%,96%,90%,94.5%,69.6%,99.4%,103%,79.3%
O[N+]1=CC=CCC1=S.On1ccccc1=S.[Zn],-4.29% (active),-32.6% (active),-50.4% (active),-83.1% (active),-95.6% (active),-96.6% (active),-81.2% (active),-97.4% (active),7.55% (active),-46.8% (active),-84.9% (active),-84% (active),-82.8% (active),-77.2% (active),-75.6% (active),-88.1% (active),-76.3% (active),-88.3% (active)
C[C@@H]1[C@H]2[C@H](C=C3[C@@H]4CC[C@H]5Cc6nc7c(nc6C[C@]5(C)[C@H]4C[C@@H](O)[C@@]32C)C[C@@H]2CC[C@H]3C4=C[C@@H]5O[C@@]6(CC[C@](C)(CO)O6)[C@@H](C)[C@@]5(O)[C@@]4(C)[C@H](O)C[C@@H]3[C@@]2(C)C7)O[C@]12CCC(C)(C)O2,2.45% (active),-29.9% (active),50.9%,8.43% (active),55.5%,9.45% (active),38.6%,50%,-4.77% (active),54%,7.03% (active),3.41% (active),51.8%,8.02% (active),15.5%,9.68% (active),66.5%,28.7%
N#Cc1c(-c2ccccc2)cc(-c2ccccc2)n(CCCCCCC(=O)O)c1=O,88.4%,108%,69.4%,99.5%,111%,117%,105%,109%,101%,102%,91.1%,101%,102%,103%,67.9%,98.5%,111%,98.9%
O=C1CSC(c2ccccc2Cl)N1c1nnc(Cn2nnc3ccccc32)o1 (configuration not stated),76%,69%,82.5%,91.2%,81%,94.6%,79.6%,71.4%,103%,62.4%,50.5%,98.9%,93.4%,93.2%,86.8%,60.1%,86.4%,77.1%
